Shown are actives, neighbours in structure and some others; about 2.8% of the full set was active somewhere.
Pol beta inh = qHTS Assay for Inhibitors of DNA Polymerase Beta; P06746; AID 485314, 2010; Potency, µM (doses to about 114 µM), inactives show at the top dose activity change, negative = inhibition, usual class: inhibitors; Pol beta primer extension/strand displacement, fluorescence kinetic; 340,000 compounds, 1.3% hits; further: potency means the concentration at half of the fitted maximal effect; on the % scale 0 is the no-effect control and ±100 the full control effect
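Reaction started by 50 nM substrate onto compound-treated Pol beta (10 nM, 15 min preincubation, room temperature); plates read at 0 min and 10 min. Normalized concentration-effect data fitted by four-parameter Hill equation.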
Pol kappa inh = qHTS for Inhibitors of Polymerase Kappa | DNA polymerase kappa (Homo sapiens), Q9UBT6 | purified Pol kappa, fluorescent DNA synthesis assay, 10 min | Potency, µM (titrated, usually from 107 µM), inactives show at the top dose activity, negative = inhibition, usual class: inhibitors | 400,000 compounds, 0.53% hits | AID 588579, 2011; further: potency means the concentration at half of the fitted maximal effect; on the % scale 0 is the no-effect control and ±100 the full control effect
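Readout: fluorescence, taken kinetically at 0 and 10 min. Conditions: 10 nM Pol kappa, 15 min RT compound preincubation, 50 nM substrate final. Controls: enzyme-free buffer wells.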
Pol eta inh = qHTS for Inhibitors of Polymerase Eta | DNA polymerase eta (Homo sapiens), Q9Y253 | recombinant Pol eta, fluorescent DNA replication assay | Potency, µM (series often up to 114 µM), inactives show at the highest dose activity change, negative = inhibition, hits mostly inhibitors | 390,000 compounds, 1.2% hits; further: potency means the concentration at half of the fitted maximal effect; on the % scale 0 is the no-effect control and ±100 the full control effect
Target sequence (Q9Y253 whole entry, looked up): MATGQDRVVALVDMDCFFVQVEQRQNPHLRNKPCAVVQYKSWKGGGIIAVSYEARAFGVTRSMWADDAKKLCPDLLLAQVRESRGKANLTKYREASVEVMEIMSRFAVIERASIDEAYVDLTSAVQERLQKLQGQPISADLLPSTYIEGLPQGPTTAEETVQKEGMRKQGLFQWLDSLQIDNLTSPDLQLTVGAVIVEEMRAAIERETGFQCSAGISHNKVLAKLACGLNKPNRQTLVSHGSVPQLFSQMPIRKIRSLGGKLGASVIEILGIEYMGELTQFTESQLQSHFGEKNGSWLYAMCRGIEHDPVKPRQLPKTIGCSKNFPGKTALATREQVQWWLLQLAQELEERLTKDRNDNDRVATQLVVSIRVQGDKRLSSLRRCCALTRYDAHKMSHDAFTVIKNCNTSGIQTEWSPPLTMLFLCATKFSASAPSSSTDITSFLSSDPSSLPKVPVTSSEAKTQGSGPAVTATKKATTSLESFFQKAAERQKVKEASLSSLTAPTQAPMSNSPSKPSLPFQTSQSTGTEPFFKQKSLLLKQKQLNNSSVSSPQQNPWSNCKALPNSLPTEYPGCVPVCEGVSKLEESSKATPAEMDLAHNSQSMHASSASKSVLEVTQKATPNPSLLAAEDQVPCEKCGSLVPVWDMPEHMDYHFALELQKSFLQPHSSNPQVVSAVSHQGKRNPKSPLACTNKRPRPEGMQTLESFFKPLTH
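Pol eta at 10 nM preincubated with compounds 15 min at room temperature; reaction started with fluorescent substrate (50 nM final) and read kinetically at 0 and 10 min.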
PI5P4Ka inh = qHTS for Inhibitors of phosphatidylinositol 5-phosphate 4-kinase (PI5P4K); PI5P4Kalpha enzyme, ADP-Glo luminescence, 60 min; active compounds read low; max response, %; 330,000 compounds, 1.2% hits; active means max response of -50% or lower; inconclusive means between -30% and -50%; inactive means -30% or higher; further: value at the top dose of about 77 µM; on the % scale 0 is the no-effect control and ±100 the full control effect
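Quantitative HTS of the MLSMR library against PI5P4Kalpha with substrate. ATP added last at 5 microM final; room temperature, 60 minutes. Remaining ATP depleted, ADP converted and read as luminescence.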
POLI inh = qHTS for Inhibitors of Polymerase Iota; 390,000 compounds, 1% hits; AID 588590, 2011; Potency, µM (highest dose often 115 µM), for inactives: at the highest dose activity, negative = inhibition, usual class: inhibitors; DNA polymerase iota (Homo sapiens), Q9UNA4; Pol iota fluorescent replication assay, 10 min; further: potency means the concentration at half of the fitted maximal effect
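Pol iota at 10 nM preincubated 15 min with compounds at room temperature; reaction started with fluorescent substrate, 50 nM final. Fluorescence read kinetically at 0 and 10 min; buffer-only wells as negative control.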
PI4K2A block = qHTS for small molecular inhibitors of PI4K2A. purified PI4K2A, ADP-Glo luminescence, 1 h; active compounds read low. activity change, negative = inhibition, % at 76.9 µM. Phosphatidylinositol 4-kinase type 2-alpha (Homo sapiens), Q9BTU6. AID 1346378, 2018. 420,000 compounds, 0.13% hits; in the data active means activity change below about -50%; inconclusive means mostly about -30% to -49%;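 further: -100% = wells without enzyme as full effect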
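Compounds are screened against recombinant PI4K2A using PI as substrate and ATP, the latter dispensed at 300 microM. Reactions run one hour at ambient temperature before ADP-Glo detection; full inhibition defined by wells lacking enzyme.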
The depositor's hits bear a star; i = inactive; ? = inconclusive; / = no result shown; [ ] = dose if it differs, or a comment. Unless noted, the call rests on the fitted dose curve; in most records, active means well fitted inhibition curve with a large enough effect; inconclusive means small, poorly fitted or top-dose-only effect, or another doubt; inactive means no such curve, though single readings can be large or run the other way.

SMILES	Pol beta inh	Pol kappa inh	Pol eta inh	PI5P4Ka inh	POLI inh	PI4K2A block
CC(=O)N1CCN(c2ccnc3cc(Cl)ccc23)CC1	7%	-15%	-17%	-1	41%	-4
O=c1c(-c2cc(O)c(O)c(O)c2)coc2cc(O)c(O)c(O)c12	/	0.4µM*	/	/	/	/
COc1ccccc1CN[C@@H]1CC[C@@]23CCCN2C(=O)CCC[C@H]3C1	/	/	/	/	/	3
CCOC(=O)C1CCCN(C(=O)CSc2ccc(Br)cc2)C1 (stereo not drawn)	-1%	-10%	-7%	-54*	19%	-2
O=C(CN(c1ccccc1)S(=O)(=O)c1ccccc1)NCCSCc1ccco1	56µM*	79µM*	?	?	?	-6
COc1cccc(C(NC(C)=O)c2nc(-c3cnn(C)c3)cs2)c1 (stereo not drawn)	/	/	/	-6	/	-1
Cc1cccc(-c2onc3ccc(C(=O)/C=C/N(C)C)cc23)c1	-15%	11%	-23%	-68*	-26%	-1
CN1C(=O)C(Cl)(Cl)C(=O)c2ccccc21	1%	-11%	-1%	-89*	?	-25
COc1cccc(-c2nc(SCC(=O)Nc3nc(-c4ccccc4)c(C)s3)[nH]c(=O)c2C#N)c1	?	-9%	79µM*	?	?	-1
Cc1ccc(OCC(=O)Nc2cc(-c3nc4cc(Cl)ccc4o3)ccc2C)c(C)c1	/	-4%	/	/	22%	/
CCOC(=O)/C=C/C(=O)N1CCc2ccccc21	30%	-5%	9%	1	?	-3
CC(C)OCC(O)CN1CCN(CCN2C(=O)c3cccc4cccc(c34)C2=O)CC1 (stereo not drawn)	?	-22%	-14%	-1	18%	3
Cn1nnnc1SCC(=O)c1ccco1	?	-1%	5%	4	-1%	-2
CC1(C)C=Cc2c(c3c(c4c(=O)c(-c5ccc(O)cc5)coc24)OC(C)(C)CC3)O1	11µM*	-9%	-14%	-28	3%	0
O=C(c1cc(C2CC2)on1)N(C1CCCCC1)C1CCOCC1	/	/	/	/	/	-1
N#CC1=C(N)n2c(s/c(=C\c3ccco3)c2=O)=C(C#N)C1c1ccco1 (stereo not drawn)	7.1µM*	22µM*	3.2µM*	-70*	7.9µM*	-17
CCOC(=O)C1CCN(C(=O)CCc2nnc3ccc(N4CCC(C)CC4)nn23)CC1	39%	6%	-11%	-9	34%	-17
COc1ccc(CCNC(=O)Cn2c(=O)n(-c3ccc(OC)c(OC)c3)c(=O)c3ccccc32)cc1OC	23%	79µM*	-1%	/	?	-3
Cc1occc1C(=O)NCCc1ccc(Cl)cc1	6%	-4%	-5%	/	5%[58.9 µM]	2
O=C(Cn1ncc(Cl)c(Cl)c1=O)N1CCN(Cc2ccccc2)CC1	28µM*	0%	?	-8	35µM*	-8
COc1cccc2c1Oc1ncccc1N(C(=O)CCC(=O)NCc1cccc(C)c1)C2	27%	-45%	-7%	-2	40µM*	2
COc1ccccc1-n1c(SCC(=O)NC(C)(C)C)nc(O)cc1=O	2%	-11%	-5%	/	-11%	11
COc1ccc(N2C(=S)NC3CS(=O)(=O)CC32)cc1 (stereo not drawn)	26%	-17%	-7%	0	11%	-2
CCN(c1ccc(C)cc1C)S(=O)(=O)c1nnc(NC(=O)c2ccc(F)cc2)s1	18µM*	-28%	-10%	/	?	-2
O=C(NC(Cc1ccccc1)C(=O)O)/C(=C\c1ccco1)NC(=O)c1ccc(Br)cc1 (stereo not drawn)	-22%	50µM*	?	-16	20µM*	-6
SMILES	Pol beta inh	Pol kappa inh	Pol eta inh	PI5P4Ka inh	POLI inh	PI4K2A block
O=C(Cc1ccccc1)NNC(=O)c1ccc(NC(=O)c2ccccc2)cc1	20µM*	-13%	-15%	-11	?	-9
O=c1cc(O)c2ccc(O)cc2o1	2%	-13%	3%	-50*	10%	4
C[C@@H]1Cc2cc(O)c(O)c(O)c2C(=O)O1	/	/	/	/	/	-6
COc1cc(N=c2ssnc2Cl)cc(OC)c1	-9%	7%	-6%	-79*	-14%	3
O=C(NCCn1cc(SCc2ccccc2)c2ccccc21)c1cccs1	17%	?	-18%	/	89µM*	-5
CSc1nc(C)c2c(n1)N(c1ccc(O)cc1)CC2	?	-33%	35µM*	1	?	3
COC1C(OC(=O)/C=C/C=C/C=C/C=C/C(=O)O)CCC2(CO2)C1C1(C)OC1CC=C(C)C (stereo not drawn)	/	-5%[60.1 µM]	/	/	/	/
CCCCOc1ccc(-c2nc(/C=N/c3nccs3)c(O)o2)cc1	-1%	-14%	-4%	4	12%	3
COc1ccc(NC(=O)Cn2nc(C)c3c(C)n(-c4ccccc4)nc3c2=O)cc1OC	50µM*	-6%	?	/	?	-11
COc1ccccc1C(=O)NC1CCCCN(Cc2cccc(Cl)c2)C1=O (stereo not drawn)	/	/	/	/	/	-6
Cc1ccc(C(=O)N2CCN(c3ccc([N+](=O)[O-])cc3)CC2)o1	89µM*	-4%	-20%	0	6%	-2
COc1ccc([N+](=O)[O-])c(S(=O)(=O)c2ccccc2)n1	21%	1%	-6%	-16	14µM*	-5
COc1ccc2c(c1)C(c1ccccc1OC)CC(=O)O2 (stereo not drawn)	/	40µM*	/	/	/	/
Fc1ccc(-c2ccc3c(c2)C2CC3CCN2Cc2ccc3c(c2)OCO3)cc1 (stereo not drawn)	/	-4%	-6%	1	10%	-4
CCOC(=O)c1cnc(N2CCN(c3cccc(C)c3C)CC2)c2ccccc12	2%	-5%[60.1 µM]	-23%	/	9%	0
CC(=O)c1cccc(NC(=O)COC(=O)c2ccc(S(C)(=O)=O)c([N+](=O)[O-])c2)c1	10%	-5%	79µM*	8	?	-10
NC(=S)NNC(=S)Nc1ccccc1	-1%	-9%	1%	-70*	49%	3
Cc1ccc(-c2ccc(C(=O)NCc3ccccc3)o2)c2ccccc12	-9%	1%	-16%	0	?	-5

Screens (PubChem)
